{"source": "PubChem BioAssay (EPA / NIEHS)", "note": "Activity calls are given as the source filed them. How the source made its calls: active means hit-call score of the fitted dose curve at least 0.9, where 1 is the maximum; inactive means score below 0.9.", "data": [{"assay": "CCTE_Harrill_HTTr_Viability_MCF7: CCTE's 6-hour Cell Viability Assessment for the High-Throughput Transcriptomics (HTTr) Platform, in MCF-7 cells cultured in DMEM + 10% fetal bovine serum, Harrill Lab (AID 2284010)", "procedure,_shortened": "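Read-out is propidium iodide gain of signal by high-content imaging, reflecting membrane integrity loss. Measurements are taken 6 h after dosing, eight concentrations per chemical, with DMSO serving as baseline for bidirectional curve fitting.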", "values": [{"smiles": "CCCCCCCCCCCC(=O)O", "outcome": "inactive"}, {"smiles": "Nc1ccn([C@@H]2O[C@H](CO)[C@@H](O)C2O)c(=O)n1", "note": "(stereo partly drawn)", "outcome": "inactive"}, {"smiles": "O=C(O)c1cccc(C(=O)O)n1", "outcome": "inactive"}, {"smiles": "CC(C)(c1ccc(Oc2ccc(N)cc2)cc1)c1ccc(Oc2ccc(N)cc2)cc1", "outcome": "inactive"}, {"smiles": "C[C@]12CC[C@@H]3c4ccc(O)cc4CC[C@H]3[C@@H]1C[C@@H](O)[C@@H]2O", "outcome": "inactive"}, {"smiles": "CCC(=O)O", "outcome": "inactive"}, {"smiles": "CCCCCC(C)OC(=O)COc1ccc(Cl)c2cccnc12", "note": "(stereo not drawn)", "outcome": "inactive"}, {"smiles": "Cc1ccccc1C(OCCN(C)C)c1ccccc1", "note": "(stereo not drawn)", "outcome": "inactive"}, {"smiles": "CCCCCCCCC(C)=O", "outcome": "inactive"}, {"smiles": "Cn1sccc1=O", "outcome": "inactive"}, {"smiles": "O=C(O)C(=O)O", "outcome": "inactive"}, {"smiles": "CCCCCCCCCCCC[N+](C)(C)Cc1ccccc1", "AC50": "68.8 µM (active)"}, {"smiles": "Cc1cc(Cc2cc(C)cc(C(C)(C)C)c2O)c(O)c(C(C)(C)C)c1", "outcome": "inactive"}, {"smiles": "CS(=O)(=O)c1ccc([C@@H](CC2CCCC2)C(=O)Nc2cnccn2)cc1Cl", "outcome": "inactive"}, {"smiles": "Cc1cccc2c1ccc1ccccc12", "outcome": "inactive"}, {"smiles": "COC1=CC(=O)C[C@@H](C)[C@]12Oc1c(Cl)c(OC)cc(OC)c1C2=O", "outcome": "inactive"}, {"smiles": "CCCCCCCCCCCCCCCCCC[N+](C)(C)Cc1ccccc1", "outcome": "inactive"}, {"smiles": "C=CC(C)(CCC=C(C)C)OC(C)=O", "note": "(stereo not drawn)", "outcome": "inactive"}, {"smiles": "Cc1cncc(C)c1", "outcome": "inactive"}, {"smiles": "CC(C)(C)C1CCCCC1O", "note": "(stereo not drawn)", "outcome": "inactive"}, {"smiles": "CC1=CC(=O)c2ccccc2C1=O", "outcome": "inactive"}, {"smiles": "CCCCC(CC)C(=O)O", "note": "(stereo not drawn)", "outcome": "inactive"}, {"smiles": "Brc1ccc(Oc2ccc(Br)cc2Br)cc1", "outcome": "inactive"}, {"smiles": "CNNCc1ccc(C(=O)NC(C)C)cc1", "outcome": "inactive"}, {"smiles": "CC(C)(C)c1ccc(CCC=O)cc1", "outcome": "inactive"}, {"smiles": "CC1=NN(c2ccccc2)C(=O)C1", "outcome": "inactive"}, {"smiles": "c1cnc2c(c1)ccc1cccnc12", "outcome": "inactive"}, {"smiles": "C[C@]12CC[C@@H]3c4ccc(O)cc4CC[C@H]3[C@@H]1CC[C@@H]2OC(=O)CCC1CCCC1", "outcome": "inactive"}, {"smiles": "CC(C)c1c(C(=O)Nc2ccccc2)c(-c2ccccc2)c(-c2ccc(F)cc2)n1CC[C@@H](O)C[C@@H](O)CC(=O)O", "outcome": "inactive"}, {"smiles": "CC(C)(C)c1ccc(O)c(O)c1", "outcome": "inactive"}, {"smiles": "CCCCCCCCCCCCOS(=O)(=O)O", "outcome": "inactive"}, {"smiles": "CCCCCCCCCCCCCCC", "outcome": "inactive"}, {"smiles": "O=C(NO)c1ccccc1", "outcome": "inactive"}, {"smiles": "CC(=O)Nc1ccc(S(N)(=O)=O)cc1", "outcome": "inactive"}, {"smiles": "O=c1cc(-c2ccccc2)oc2ccc3ccccc3c12", "outcome": "inactive"}, {"smiles": "C=Cc1ccc(O)c(OC)c1", "outcome": "inactive"}, {"smiles": "Cc1[nH]nc2c1N=C(c1ccccc1Cl)c1cc([N+](=O)[O-])ccc1N2", "outcome": "inactive"}, {"smiles": "CC1CCC(CO)CC1", "note": "(stereo not drawn)", "outcome": "inactive"}]}]}
